According to PubChem BioAssay:
The source made the active and inactive calls.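 How the source made its calls, unless noted: active means visual image review flags a hit and inhibition of aggregation exceeds 20%; inconclusive means visual hit but inhibition at or below 20%; inactive means no hit on visual image review.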

Key:
[1] = inhibitors of TNFa-induced NFkB p65 translocation, primary screen, imaging, HUVEC, MLSMR starter and 10KST1 sets (AID 438;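 active means inhibition above 20% together with a positive visual image hit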;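 further: compound added about 3h40 before a 20 min TNFalpha stimulation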;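 on inhibition: signal is the nuclear over cytoplasmic p65 intensity ratio per well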); conditions: HUVEC TNFa-induced p65 nuclear translocation; cell count: measured here: nuclei count (cytotoxicity indicator), at 2.08 µM; inhibition: at 2 µM, stronger effect = higher value, 0% TNFa-plus-vehicle, 100% no-TNFa wells
[2] = inhibitors of mutant huntingtin aggregation, primary screen, imaging, exon1htt(103Q)mCFP cells, high-content imaging (AID 483); conditions: exon1htt(103Q)mCFP cell line, aggregate imaging, at 2 µM; inhibition of aggregation: stronger effect = higher value; nuclei count: measured here: cell count, toxicity;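 further: compound exposure lasted 3 days before fixation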;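 on nuclei count: percent of the per-plate median nuclei count of sample wells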
[3] = inhibitors of E-selectin induction by TNFa, primary screen, imaging, HUVEC, immunofluorescence, MLSMR starter and 10KST1 sets (AID 487;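 active means visually confirmed hit in the image check and inhibition above 20%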;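 on inhibition: signal is fraction of cell area covered by stained E-selectin grains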;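 on nuclei count: 100% = median nuclei count of all wells on the same plate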); conditions: HUVEC TNFalpha-induced E-selectin immunofluorescence imaging, at 2 µM; inhibition: stronger effect = higher value; nuclei count: measured here: cell number, toxicity
[4] = biological target: Voltage-gated potassium channel subunit beta-2 (Rattus norvegicus) (UniProt P62483); assay: KvBeta enzyme negative modulators, primary screen, biochemical, NADPH fluorescence (AID 622;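 active means fluorescence slope higher than the sample average by over 3 SD, cut at about -0.22 in these data, passing the limit was not always enough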;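 further: slope of raw intensity against log time taken from 70 to 1610 s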); conditions: recombinant KvBeta, 4-cyanobenzaldehyde reduction, at 10 µM, stronger effect = higher value
Voltage-gated potassium channel subunit beta-2 (Rattus norvegicus), sequence (P62483 whole entry, looked up): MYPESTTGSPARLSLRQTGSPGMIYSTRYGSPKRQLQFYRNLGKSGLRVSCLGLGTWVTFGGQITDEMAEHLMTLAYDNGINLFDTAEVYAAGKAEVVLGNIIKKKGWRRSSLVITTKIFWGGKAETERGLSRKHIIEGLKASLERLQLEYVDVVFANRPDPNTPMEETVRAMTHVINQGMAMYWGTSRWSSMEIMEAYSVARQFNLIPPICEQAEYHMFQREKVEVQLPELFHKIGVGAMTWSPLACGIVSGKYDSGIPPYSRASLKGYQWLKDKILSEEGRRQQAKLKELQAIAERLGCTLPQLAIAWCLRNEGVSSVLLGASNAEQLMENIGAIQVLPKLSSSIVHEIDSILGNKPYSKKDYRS

[5] = biological target: Voltage-gated potassium channel subunit beta-2 (Rattus norvegicus) (UniProt P62483); assay: KvBeta positive modulators, primary screen, biochemical, NADPH fluorescence (AID 623;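 active means NADPH fluorescence slope more negative than the mean of all samples by about 3 SD, 99.7% confidence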;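 further: fluorescence intensity change per second fitted from 20 to 320 s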); conditions: Recombinant KvBeta, NADPH fluorescence decrease slope, 10 min; at 10 µM; stronger effect = lower value
[6] = biological target: Alpha-2C adrenergic receptor (Homo sapiens) (UniProt P18825); assay: modulators of alpha2C/GIRK thallium flux, primary screen, cell-based, HEK293 alpha2C/GIRK1/2 (AID 624;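 active means fluorescence slope after compound addition differing from the mean of all screened samples at 99.7% confidence, in either direction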;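 further: slope of fluorescence ratio to pre-addition baseline per second over 15 to 24 s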); conditions: thallium flux BTC fluorescence, at 10 µM, actives lie on both sides
Alpha-2C adrenergic receptor (Homo sapiens), sequence (P18825 whole entry, looked up): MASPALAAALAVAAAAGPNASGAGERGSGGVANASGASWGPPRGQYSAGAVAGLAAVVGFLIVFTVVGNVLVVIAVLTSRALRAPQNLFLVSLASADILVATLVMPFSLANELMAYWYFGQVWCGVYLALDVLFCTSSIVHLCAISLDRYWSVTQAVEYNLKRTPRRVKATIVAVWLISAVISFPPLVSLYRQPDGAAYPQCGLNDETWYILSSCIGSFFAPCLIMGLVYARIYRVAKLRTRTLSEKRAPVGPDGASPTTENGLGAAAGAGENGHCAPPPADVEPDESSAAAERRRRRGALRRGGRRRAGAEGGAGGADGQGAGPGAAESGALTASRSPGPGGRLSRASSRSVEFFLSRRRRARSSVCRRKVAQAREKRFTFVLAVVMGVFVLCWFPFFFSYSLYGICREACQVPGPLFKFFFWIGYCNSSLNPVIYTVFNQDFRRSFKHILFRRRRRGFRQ

[7] = inhibitors of Sendai virus-induced IRF3 signaling, primary screen, TLR/RLR signaling modifier project, cell-based, Sendai virus stimulus, luciferase, 10K MLSCN set (AID 602276;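 active means inhibition at or above 50% at 10 µM; inactive means inhibition below 50%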;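 further: firefly luciferase from ISG56 promoter only with Renilla not read in this screen; 0% = Sendai virus plus DMSO and 100% = medium plus DMSO without virus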); conditions: HEK293 RL24 IRF3 luciferase reporter, at 10 µM, stronger effect = higher value
[8] = inhibitors of poly I:C-induced TLR3 signaling, primary screen, cell-based, poly I:C stimulus, luciferase, 10K MLSCN set (AID 602277;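 active means inhibition of the reporter signal at or above 50%; inactive means inhibition below 50%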); conditions: HEK293-TLR3 RL24 IRF3 luciferase reporter, at 10 µM, stronger effect = higher value

SMILES	cell count [1]	inhibition [1]	inhibition of aggregation [2]	nuclei count [2] [%]	inhibition [3]	nuclei count [3] [%]	fluorescence slope [4]	NADPH fluorescence slope [5]	slope [6]	inhibition [7]	inhibition [8]
CC(=O)Nc1sc2c(c1CN1CCN(c3ccccn3)CC1)CCCC2	698	-14.6% (inactive)	5.2% (inactive)	95.6	54.3% (active)	95.3	-0.517 (inactive)	-3.7e-05 (inactive)	0.00435 (inactive)	6.55% (inactive)	12.4% (inactive)
CCOC(=O)c1c(N)sc(C(=O)N2CCOCC2)c1C	314	-11.5% (inactive)	12.2% (inactive)	103	-10.6% (inactive)	119	-0.345 (inactive)	2.6e-05 (inactive)	0.00763 (inactive)	16.8% (inactive)	18.1% (inactive)
CC1CCCCC1NC(=O)Cn1nnc(-c2ccc(Cl)cc2)n1 (centres undefined)	447	1.9% (inactive)	-8.6% (inactive)	92.4	-27.6% (inactive)	99.4	-0.578 (inactive)	-2.2e-05 (inactive)	0.00728 (inactive)	-4.91% (inactive)	-12% (inactive)
Cc1ccc(S(=O)(=O)N(CC(=O)NCc2ccco2)Cc2ccccc2F)cc1	308	2.4% (inactive)	14% (inactive)	92.3	-3.2% (inactive)	103	-0.524 (inactive)	1.7e-06 (inactive)	0.00527 (inactive)	8.9% (inactive)	11.9% (inactive)
Cc1ccc(-c2noc(CN3C(C)CCCC3C)n2)cc1 (centres undefined)	483	2.1% (inactive)	-5.2% (inactive)	75.4	-26.4% (inactive)	101	-0.531 (inactive)	-1.6e-05 (inactive)	0.00754 (inactive)	2.73% (inactive)	0.396% (inactive)
O=C(NCc1ccccc1)c1cc(-c2ccco2)on1	445	-0.9% (inactive)	-0.2% (inactive)	102	-18.9% (inactive)	103	-0.506 (inactive)	-3.5e-05 (inactive)	0.00556 (inactive)	-27.8% (inactive)	-74.9% (inactive)
CC1CN=C(N(C(=O)Nc2ccccc2)c2ccc(S(=O)(=O)N3CCOCC3)cc2)S1 (centres undefined)	476	-4.8% (inactive)	11.9% (inactive)	95.4	-38.9% (inactive)	112	-0.356 (inactive)	-5.2e-05 (inactive)	0.00838 (inactive)	3.57% (inactive)	6.41% (inactive)
O=C(NCc1ccc2c(c1)OCO2)c1cccc2c1C(=O)N(C1CCCCC1)C2	570	-5% (inactive)	-12.5% (inactive)	108	3.2% (inactive)	115	-0.615 (inactive)	-1.7e-05 (inactive)	0.00632 (inactive)	8.65% (inactive)	15.3% (inactive)
CCOc1ccc2[nH]c(=O)c(C(c3nnnn3Cc3ccco3)N3CCC(C)CC3)cc2c1 (centres undefined)	218	0.8% (inactive)	13.4% (inactive)	97.1	-65.3% (inactive)	82.3	-0.539 (inactive)	-2.2e-05 (inactive)	0.00417 (inactive)	13% (inactive)	20.5% (inactive)
N#CCCN1CCN(S(=O)(=O)c2ccc(S(=O)(=O)NC3CCCC3)cc2)CC1	689	-10% (inactive)	-6.8% (inactive)	126	-2.1% (inactive)	126	-0.624 (inactive)	-3.6e-05 (inactive)	0.00706 (inactive)	-1.55% (inactive)	28.4% (inactive)
COc1ccccc1NCN1C(=O)CCC1=O	710	5.4% (inactive)	-0.4% (inactive)	97.3	-32.2% (inactive)	104	-0.551 (inactive)	-2.5e-05 (inactive)	0.00722 (inactive)	13.3% (inactive)	26.9% (inactive)
Cc1ccc(CCNC(=O)C2CCCN2S(=O)(=O)c2ccc3c(c2)CCC(=O)N3)cc1 (centres undefined)	702	-4.8% (inactive)	-29.3% (inactive)	102	-35% (inactive)	121	-0.547 (inactive)	-1e-05 (inactive)	0.0066 (inactive)	-15.7% (inactive)	0.529% (inactive)
O=C(CN(c1ccc(F)cc1)S(=O)(=O)c1ccc2c(c1)OCCO2)Nc1ccc2c(c1)OCO2	795	-6.1% (inactive)	-28.9% (inactive)	105	-49.1% (inactive)	114	-0.485 (inactive)	-3.3e-05 (inactive)	0.00328 (inactive)	16.4% (inactive)	16.1% (inactive)
O=C(O)c1cc(-c2ccccc2Cl)n[nH]1	240	8% (inactive)	-10.1% (inactive)	109	-51% (inactive)	97.9	-0.604 (inactive)	-2e-05 (inactive)	0.00669 (inactive)	11.2% (inactive)	22.8% (inactive)
